In PubChem BioAssay (NCATS) one finds outcome data, which are given here for 32 compounds.

Active and inactive are the calls of the source. Calls follow the shape of the dose curve; as a rule, active = well fitted curve in the direction sought with a large enough effect; inconclusive = small, poorly fitted or top-dose-only effect, or effect the other way, or another doubt; inactive = no such curve, though single readings can be large or run the other way.

The test is described as follows: qHTS for Inhibitors of Cell Surface uPA Generation: Validation Assay (AID 493164).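 Also: RAW 264.7 macrophage cells exposed to compound for 18 h.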 To be noted: mouse cells, plasminogen activation; series mostly up to 38.3 µM. The source says:
NIH Chemical Genomics Center [NCGC]
NIH Molecular Libraries Probe Centers Network [MLPCN]
Assay Submitter (PI): Thomas Bugge
The overall objective of this project is to perform a quantitative high throughput screen (qHTS) to identify novel compounds that inhibit the generation of cell surface urokinase activity. The urokinase plasminogen activator (uPA) is one of the two primary endogenous systems that mediate plasminogen activation into plasmin. Members of this system, including uPA and its receptor (uPAR), are overexpressed in several malignant tumors. This system plays a major role in adhesion, migration, invasion and metastasis of cancer cells. Small molecule inhibitors of the uPA system will serve as probes to understand the molecular mechanisms of the uPA cascade and better understanding the microenvironmental circumstances that facilitate the activation of plasminogen by uPA, and finally may provide novel candidate agents for anticancer drug therapy.
[…] […] Upon inhibition of the uPA activation cascade, the subsequent cell surface uPA activity-dependent translocation of LF into the cytoplasm is inhibited. ATP-Lite is used to measure intracellular ATP concentrations, which remain increased if LF entry into the cytoplasm is inhibited. This validation assay was performed using a small set of validation compounds.
uPA assay protocol summary:
RAW 264.7 cells were maintained in DMEM medium (Invitrogen, Carlsbad, CA) at 37C under a humidified atmosphere containing 5% CO2 and 95% air. The medium contained 10% FBS, 1 mM sodium pyruvate and 50 U/ml penicillin/streptamycin (Invitrogen, Carlsbad, CA). All compounds were screened as 7-point titration from 2.45 nM to 38.3 uM final concentration. The assay was performed in 1536-well format plate as follows:
1.Dispensing RAW 264.7 cells into 1536-well, white walled tissue culture plates at a density of 4000 cells/well (4 uL).
2.Incubation at 37 C in a 5% CO2 incubator overnight.
3.Serially diluting compounds (1:5 serial dilution; 0.0024 uM to […] final concentration) in 23 nl DMSO.
5.Incubating the compound and reagent-treated plates for 18 hours at 37 C in a 5% CO2 incubator.
6.Adding ATP-Lite (3 ul).
7.Reading plates by ViewLux with an exposure length of 5 seconds.
(In qHTS, concentration-response curves come from the screen itself.)
Turning to `CN1C[C@H](CNC(=O)OCc2ccccc2)C[C@@H]2c3cccc4c3c(cn4C)C[C@H]21`, the call was inactive. The value for `Cc1cccc(C)c1NC1=NCCCS1` was “inactive”; that for `COc1ccccc1N1CCNCC1` was “inactive”; that for `NN=C(N)N` was “inactive”.

Regarding `N#CC(C#N)=Cc1ccc(O)c(O)c1`, the compound was classed as inactive. The value for `Fc1ccc(C(OCCN2CCN(CCCc3ccccc3)CC2)c2ccc(F)cc2)cc1` was “inactive”; that for `CNCC(O)c1ccc(O)cc1` (configuration not stated) was “inactive”. In the case of `CC(=O)[C@H]1CC[C@H]2[C@@H]3CC[C@H]4C[C@](C)(O)CC[C@]4(C)[C@H]3CC[C@]12C` it was “inactive”; in that of `C[C@@H]1O[C@@H](O[C@H]2C[C@@H](O)[C@]3(CO)[C@H]4[C@H](O)C[C@]5(C)[C@@H](C6=CC(=O)OC6)CC[C@]5(O)[C@@H]4CC[C@]3(O)C2)[C@H](O)[C@H](O)[C@H]1O`, “inactive”; in that of `NCC(O)c1ccc(O)cc1` (configuration not stated), “inactive”.

On to `Nc1ccncc1`, for which the call was inactive. In the case of `CCCN1CCC[C@@H]2Cc3nc(N)ncc3C[C@H]21` it was “inactive”; in that of `CCCC(C)(COC(N)=O)COC(=O)NC(C)C` (configuration not stated), “inactive”; in that of `CC(C)=CCOc1c2occc2cc2ccc(=O)oc12`, “inactive”.

Consider `CC[C@@H](CO)NC(=O)[C@@H]1C=C2c3cccc4c3c(cn4C)C[C@H]2N(C)C1`, for which the call was inactive. Turning to `Cc1cccc(C)c1NC(=O)CN1CCCC1=O`, the compound was called inactive. The value for `COc1ccc(C(CN(C)C)C2(O)CCCCC2)cc1` (configuration not stated) was “inactive”; that for `CCCN1CCC[C@@H]2Cc3[nH]ncc3C[C@H]21` was “inactive”. The value for `C=C(C)[C@H]1Cc2c(ccc3c2O[C@@H]2COc4cc(OC)c(OC)cc4[C@@H]2C3=O)O1` was “inactive”; that for `CC(CCc1ccccc1)NC(C)C(O)c1ccc(O)cc1` (configuration not stated) was “inactive”. For `c1ccc2c(c1)OCC(C1=NCCN1)O2` (configuration not stated), the result was inactive. The value for `CC(=O)[C@H]1CC[C@H]2[C@@H]3CC[C@H]4C[C@H](O)CC[C@]4(C)[C@H]3C(=O)C[C@]12C` was “inactive”; that for `NCC1(CC(=O)O)CCCCC1` was “inactive”. On to `CCC1(C2=NCCN2)Cc2ccccc2O1` (configuration not stated), for which the compound was classed as inactive. In the case of `NCC(CC(=O)O)c1ccc(Cl)cc1` (configuration not stated) it was “inactive”. Take `c1ccc(C2CC2)c(OCC2=NCCN2)c1`: the compound was classed as inactive. The value for `CC[C@@H](CO)NC(=O)[C@@H]1C=C2c3cccc4[nH]cc(c34)C[C@H]2N(C)C1` was “inactive”; that for `Cc1ncc(CNC(=O)N(CCCl)N=O)c(N)n1` was “inactive”. `O=c1[nH]c2ccccc2n1CCCN1CCC(n2c(=O)[nH]c3cc(Cl)ccc32)CC1`: the compound was called inactive. Consider `CC(O)(CS(=O)(=O)c1ccc(F)cc1)C(=O)Nc1ccc(C#N)c(C(F)(F)F)c1` (configuration not stated), for which the compound was classed as inactive.

For `O=C1NCN(c2ccccc2)C12CCN(CC1COc3ccccc3O1)CC2` (configuration not stated), the compound was classed as inactive.

As to `O=c1[nH]c2ccccc2n1C1CCN(CCCC(c2ccc(F)cc2)c2ccc(F)cc2)CC1`, the call was inactive.
